Only some compounds are listed: those with a hit (about 8.8% of all), similar ones and a draw of the others.
LMNA splice mod – modulators of lamin A splicing. Potency, µM (titrated, usually from 46.1 µM), without a hit: at the highest dose ratio change, negative = inhibition, most hits filed as inhibitors. hit rate 0.01% among 200,000. AID 1487. HeLa LMNA splicing GFP/RFP minigene ratio, 48 h; active = well fitted inhibition curve with a large enough effect in the signal ratio, with a control signal flat, not every such curve was filed as active; inconclusive = small, poorly fitted or top-dose-only effect, or effect the other way, or a change in a side signal; the % refers to the signal ratio; also: % is scaled to controls: 0 for no effect and ±100 for the full control effect
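S3 HeLa cells stably expressing lamin A-EGFP splicing minigene plus DsRed2, 600 cells/well, 48 h compound exposure at 37C. Laser-scanning cytometry; analysed as GFP (500-530 nm)/RFP (575-640 nm) total intensity ratio; 0.5% DMSO vehicle.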
ALDH1A1 block – inhibitors of human aldehyde dehydrogenase 1A1; P00352; Purified ALDH1A1, NADH fluorescence, propionaldehyde substrate; Potency, µM (top dose mostly 75.3 µM), for the others: at the top dose activity, negative = inhibition, actives largely listed as inhibitors; hit rate 7.3% among 220,000; AID 1030; active = well fitted inhibition curve with a large enough effect, not every such curve was filed as active; inconclusive = small, poorly fitted or top-dose-only effect, or another doubt; inactive = no such curve, though single readings can be large or run the other way;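 also: plate controls were no enzyme wells and a reference inhibitor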
Target sequence (P00352 whole entry, looked up): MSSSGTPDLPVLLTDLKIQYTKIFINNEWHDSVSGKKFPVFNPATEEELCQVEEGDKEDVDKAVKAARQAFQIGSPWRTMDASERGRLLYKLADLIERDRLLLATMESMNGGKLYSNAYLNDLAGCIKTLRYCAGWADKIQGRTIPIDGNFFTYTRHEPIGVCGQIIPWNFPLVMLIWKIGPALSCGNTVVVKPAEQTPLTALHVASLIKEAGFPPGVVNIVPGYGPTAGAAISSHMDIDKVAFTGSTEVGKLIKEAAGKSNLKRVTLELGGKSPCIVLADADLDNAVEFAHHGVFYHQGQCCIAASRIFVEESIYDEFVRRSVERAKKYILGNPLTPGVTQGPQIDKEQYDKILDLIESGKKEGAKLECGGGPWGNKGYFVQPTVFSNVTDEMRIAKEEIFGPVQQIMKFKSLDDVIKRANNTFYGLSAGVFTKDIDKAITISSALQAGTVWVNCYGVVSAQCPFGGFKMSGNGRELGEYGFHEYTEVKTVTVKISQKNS
HTT aggregate – mutant huntingtin aggregation inhibition | PC12 HttQ103-GFP aggregates, Acumen cytometry, 40 h | Potency, µM (doses to about 46.1 µM), for the others: top-dose activity change, negative = inhibition, most hits filed as inhibitors | hit rate 1.1% among 220,000; also: % is scaled to controls: 0 for no effect and ±100 for the full control effect; nearly all actives have a fitted effect of over 60% in size
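Using laser scanning cytometry, GFP-positive aggregates were counted after lysis of PC12 cells induced with 100 nM tebufenozide to express HTT exon 1 Q103–GFP. Compounds were tested in titration.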
HTT cytoprotect – protects HTT-Q103 PC12 cells, measured by ATP; PC12 HTT-Q103 induced, cytoprotection, ATP luminescence, 40 h; Potency, µM (highest dose often 56.4 µM), for the others: cytoprotection (ATP increase), actives largely listed as activators; hit rate 0.14% among 230,000; AID 1471; also: % of control where 0% means no effect; nearly all actives have a fitted effect of over 45% in size
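Compounds were screened for protection of PC12 cells against cell death after tebufenozide induction (100 nM final) of mutant Huntingtin exon 1 (Q103) fused to GFP.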
HPGD block – HPGD (human) dehydrogenase inhibition | hit rate 4.3% among 150,000 | Potency, µM, for inactives: at the highest dose activity change, negative = inhibition, most hits filed as inhibitors | P15428 | purified HPGD, NADH fluorescence kinetic, PGE2 substrate; active = well fitted inhibition curve with a large enough effect, not every such curve was filed as active; inconclusive = small, poorly fitted or top-dose-only effect, or another doubt; inactive = no such curve, though single readings can be large or run the other way; also: % is scaled to controls: 0 for no effect and ±100 for the full control effect
Target sequence (P15428 whole entry, looked up): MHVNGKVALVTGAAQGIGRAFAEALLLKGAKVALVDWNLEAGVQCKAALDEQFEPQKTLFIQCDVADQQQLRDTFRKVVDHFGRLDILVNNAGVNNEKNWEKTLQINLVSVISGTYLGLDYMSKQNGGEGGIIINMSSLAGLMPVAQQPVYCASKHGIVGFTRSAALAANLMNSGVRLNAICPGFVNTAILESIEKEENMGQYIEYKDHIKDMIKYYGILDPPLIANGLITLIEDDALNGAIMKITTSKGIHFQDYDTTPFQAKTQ
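NADH formation kinetics: reaction with 30 uM PGE2 and 1 mM NAD+ (final), 20 nM enzyme, Tris-HCl pH 8 with Tween 20, after 15 min compound preincubation at room temperature. Fluorescence change, last versus first of five reads.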
* hit, by the source's call; ? = inconclusive; nt = no result shown; ! = a repeat was not active; [ ] = another dose, or the depositor's remark. Unless noted, calls follow the shape of the dose curve; as a rule, active = well fitted curve in the direction sought with a large enough effect; inconclusive = small, poorly fitted or top-dose-only effect, or another doubt; inactive = no such curve, though single readings can be large; an effect the other way counts as inactive or inconclusive. Potency is read from the fitted curve at half-maximal effect.

SMILES	LMNA splice mod	ALDH1A1 block	HTT aggregate	HTT cytoprotect	HPGD block
O=C(COC(=O)CCCNC(=O)c1ccc(Cl)cc1)NCc1ccccc1Cl	15%	4.5µM*	24%	4%	?
Cc1cccc(CNc2cc(-c3ccoc3)ncn2)c1	?	?	nt	13%	20µM*
COc1ccc(CNc2n[nH]c(-c3ccco3)n2)cc1OC	1%[46 µM]	nt	nt	nt	nt
COc1ccc(CCNC(=O)COc2ccc(S(=O)(=O)N3CCOCC3)cc2)cc1	-10%	-1%	-8%	12%[10 µM]	-8%
C=CCNc1nc2c(c(=O)n(C)c(=O)n2C)n1CC	-2%	11%	13µM*	-28%	-18%
CC(=O)NCC1COc2ccccc2O1 (stereo not given)	nt	nt	2%[9.22 µM]	-5%[10 µM]	nt
NNC(=O)c1nc[nH]c1C(=O)Nc1ccccc1[N+](=O)[O-]	-8%[46 µM]	0.79µM*	-5%	-63%	nt
COc1ccc(Cc2nnc(SCc3ccc([N+](=O)[O-])cc3)o2)cc1	?	?	7.1µM*	nt	nt
O=C(O)/C(=C\c1ccc(Cl)c([N+](=O)[O-])c1)c1ccc(S(=O)(=O)N2CCCCC2)s1	-10%[46 µM]	0.5µM*	7%	-6%[10 µM]	nt
O=c1c2ccc(Cl)cc2nc(-c2ccc([N+](=O)[O-])cc2)n1O	nt	-1%	6.3µM*	-66%	nt
COc1ccc(C(Nc2ccccn2)c2oc(CO)cc(=O)c2O)cc1 (stereo not given)	-4%	?	8%	nt	?
CN1CCN(C(=O)c2cc(-c3cccc(Cl)c3)on2)CC1	3%	4.5µM*	-30%	7%	nt
Cc1ccc(Cn2cc(/C=N/Nc3ccc([N+](=O)[O-])cn3)c3ccccc32)cc1	-3%	10µM*	-27%	-16%[10 µM]	-16%
COc1ccc(N2C(=O)CC(Sc3nc(C)cc(C)c3C#N)C2=O)cc1 (stereo not given)	-6%	?	16%	11%[10 µM]	-5%
Cc1ccc2[nH]c(=O)c(CN(CCc3ccccc3)Cc3nnnn3CC3CCCO3)cc2c1 (stereo not given)	-2%	22µM*	-7%	5%[10 µM]	-18%
Cc1ccccc1N/N=C/c1sc(=O)n(Cc2cccc(C(=O)O)c2)c1Cl	nt	nt	-9%[9.22 µM]	2%[10 µM]	nt
COC(CNC(=O)C1CCN(C(=O)c2cc3oc(C)cc3n2Cc2c(F)cccc2Cl)CC1)OC	nt	?	-16%	?	nt
Cc1ccccc1C1=NC(C(F)(F)F)(C(F)(F)F)c2c(n(C)c(=O)n(C)c2=O)N1	12%	3%	-3%	5%[10 µM]	-14%
COc1cccc(N2CC(NC(=O)COc3ccccc3F)CC2=O)c1 (stereo not given)	6%[46 µM]	nt	nt	nt	nt
Cc1ccc(C(C)C)c(Oc2nnnn2-c2ccccc2)c1	-1%	18µM*	-4%	0%	-3%
O=C(c1cc(Br)ccc1O)c1cc(Br)ccc1O	nt	-2%[13.5 µM]	nt	3%[10 µM]	2.8µM*
CSc1nc2ccc(NS(=O)(=O)c3ccc4c(c3)OCCO4)cc2s1	?	-3%	8.9µM*	11%[10 µM]	-22%
CN(C)S(=O)(=O)c1ccc(/C(O)=C2/C(=O)C(=O)N(Cc3cccnc3)C2c2ccncc2)cc1 (stereo not given)	4%	14µM*	-6%	4%	-13%
CCCCn1c(=O)c2[nH]c(C34CC5CC(CC3C5)C4)nc2n(CCCO)c1=O	nt	-15%	nt	-122%	-6%
CCn1c2ccccc2c2cc(N)ccc21	1%	?	?	-23%[0.074 µM]	?
SMILES	LMNA splice mod	ALDH1A1 block	HTT aggregate	HTT cytoprotect	HPGD block
Cc1nc(SCC(=O)c2ccc(F)cc2)n[nH]1	?	4.5µM*	4%	-3%	10µM*
O=C(COC(=O)c1cn(-c2ccccc2)nc1-c1cccnc1)NC1CC1	nt	-6%	?	-12%[10 µM]	nt
Cc1sc2nc(C(C)C)nc(SCC(=O)N3CCN(C(=O)c4ccco4)CC3)c2c1C	-18%	?	-11%	0%	-4%
CCOC(=O)/C=C/C(=O)Nc1cccc([N+](=O)[O-])c1	?	-1%	-2%	12%[10 µM]	1.6µM*
O=S(=O)(c1ccccc1)c1cnc(-c2ccccc2)nc1N1CCCC1	nt	?	15%[9.22 µM]	-10%[10 µM]	nt
O=C(NCc1ccco1)c1ccc2c(=O)n(-c3ccccc3)c(=S)[nH]c2c1	-1%	0.22µM*	9%	-8%	-3%
Cc1noc(C)c1COC(=O)c1cnc(Cl)c(Cl)c1	11%[46 µM]	0.56µM*	-28%	-6%	nt
COc1ccc(NC(=S)Nc2ccc(OCc3ccccc3)cc2)c(OC)c1	?	10µM*	-5%	0%[10 µM]	-24%
Cc1ccc(N2C(=O)[C@@H]3[C@H](C2=O)C2c4ccccc4C=NN2[C@@H]3C(=O)c2ccc(Cl)cc2)cc1 (stereo not given in full)	8%	-13%	17%	21%[10 µM]	-26%
Cc1cc(=O)[nH]c(SCC(=O)NC2CCCc3ccccc32)n1 (stereo not given)	nt	nt	-9%[9.22 µM]	19%[10 µM]	nt
COCCCNC(=O)CN(CCc1ccccc1)S(=O)(=O)c1ccc(OC)cc1	nt	?	-3%[9.22 µM]	8%[10 µM]	nt
Cc1ccccc1N/N=C1\CCCNC1=O	-3%	10µM*	15%	-78%	22µM*
CCOC(=O)c1[nH]c(C)c(CCC(=O)NCc2cccc(C)c2)c1C	-10%[46 µM]	nt	nt	nt	nt
O=C(COC(=O)COc1ccccc1[N+](=O)[O-])Nc1ccc(S(=O)(=O)N2CCCCC2)cc1	3%	14µM*	2%[9.22 µM]	2%	-22%
CN(C)CCNC(=O)C1CCN(c2ncnc3c2nc2n3CCCCC2)CC1	4%[46 µM]	nt	nt	nt	nt
COc1ccc(CNC(=O)CCCCCn2c(=O)[nH]c3ccccc3c2=O)cc1	-10%[46 µM]	nt	nt	nt	nt
CCC(C(=O)Nc1cc(C)nn1-c1nc(C)cc(C)n1)c1ccccc1 (stereo not given)	1%	?	12%	-6%[10 µM]	-15%
Cc1ccccc1OCCCCn1cnc2ccccc21	?	2%	7.1µM*	-12%	-17%
COc1ccc2c(c1)C(=O)[C@H](OC(=O)Nc1ccc(C)c(Br)c1)[C@@H](c1ccc(OC)c(Br)c1)O2	nt	-3%	nt	-12%	-11%
Cc1ccc2cc(CN(Cc3cccs3)Cc3nnnn3CC3CCCO3)c(=O)[nH]c2c1 (stereo not given)	-5%	7.9µM*	-1%	-15%	-13%
COc1cc(C2NC(=O)NC(C)=C2C(C)=O)ccc1O (stereo not given)	nt	-5%	9%[9.22 µM]	18%[10 µM]	nt
O=C1c2cccc3c([N+](=O)[O-])ccc(c23)C(=O)N1c1nccs1	?	-13%	13µM*	-100%	-1%
Oc1c(Cl)cc(Cl)cc1/C=N/NC(=S)NC1CC2C=CC1C2 (stereo not given)	?	?	-6%[9.22 µM]	5%[10 µM]	nt
COCCNC(=O)CSc1nc2cc(OC)c(OC)cc2c(=O)n1Cc1ccco1	0%	2.2µM*	-4%	-14%	-14%
O=c1c2ccccc2nnn1Cc1nnc(-c2ccccc2Br)o1	-2%	?	-15%	-24%[10 µM]	28µM*
COC(=O)c1c(NC(=O)Cn2cnc([N+](=O)[O-])n2)sc2c1CCC(C)C2 (stereo not given)	-3%	-8%	11%	-26%[10 µM]	11µM*
CC(C)(C)c1ccc(Oc2ccc(NC(=O)C3CC=CCC3C(=O)O)cc2)cc1 (stereo not given)	nt	?	?	-23%	nt
O=C(O)CCC(=O)N1CCN(c2cccc(Cl)c2)CC1	12%	28µM*	12%	6%	-6%

Screening results: PubChem, National Center for Advancing Translational Sciences (NCATS)
